Laboratory results published in the supplement of paper PMC13380429.

How the values were obtained:
[1] = tested on: Vero E6 infected with SARS-CoV-2; assay: morphology score (similarity to uninfected cells); higher = more like uninfected cells; conditions: 24 h
[2] = tested on: Vero E6 infected with SARS-CoV-2; assay: SARS-CoV-2 infection rate relative to infected DMSO; higher = more infection, active = 60 or less; conditions: 24 h

SMILES	morphology score [1]	SARS-CoV-2 infection rate [2]
FC(F)c1nc2ccccc2n1-c1nc(N2CCOCC2)nc(N2CCOCC2)n1 (10 µM)	-0.0463	108% (inactive)
Cc1ccc2c(=O)c3ccccc3n(CCCN)c2c1C (10 µM)	-0.144	110% (inactive)
O=C(Nc1ccc(Oc2ccc(Cl)cn2)c(Cl)c1)c1ccccn1 (10 µM)	0.0983	102% (inactive)
CCNCCS(=O)(=O)NC[C@@]1(c2ccccc2)SC(NC(=O)C(C)(C)C)=NN1C(=O)C(C)(C)C [litronesib] (10 µM)	-0.218	100% (inactive)
NC(=O)c1cnc(N[C@@H]2CCCC[C@@H]2N)nc1Nc1cccc(-n2nccn2)c1 (10 µM)	0.582	17.5% (active)
C[C@@H]1CN(c2c(F)c(N)c3c(=O)c(C(=O)O)cn(C4CC4)c3c2F)C[C@H](C)N1 [sparfloxacin] (10 µM)	-0.0335	115% (inactive)
CC1=C(/C=C/C(C)=C/C=C/C(C)=C/C=C/C=C(C)/C=C/C=C(C)/C=C/C2=C(C)CCCC2(C)C)C(C)(C)CCC1 [beta-carotene] (10 µM)	0.0662	112% (inactive)
CCC(=O)[C@@]1(C)[C@H](C)C[C@H]2[C@@H]3CCC4=CC(=O)C=C[C@]4(C)[C@H]3[C@@H](O)C[C@@]21C [rimexolone] (10 µM)	0.134	98.5% (inactive)
Cc1nc2ccc(NC(=O)Nc3ccnc4cccnc34)cc2o1 (10 µM)	0.053	99.5% (inactive)
Cn1cc(C2=C(c3cn(CCCSC(=N)N)c4ccccc34)C(=O)NC2=O)c2ccccc21 [bisindolylmaleimide-IX] (0.833333 µM)	0.0892	91% (inactive)
C1=N/C2=N/c3ccc(OCCN4CCCC4)c(c3)COC/C=C/COCc3cccc(c3)C(=C1)N2 [pacritinib] (0.833333 µM)	0.286	80% (inactive)
CC(C)n1nc(-c2ccc3oc(N)nc3c2)c2c(N)ncnc21 (0.833333 µM)	-0.0142	102% (inactive)
CC(=O)OCC(=O)[C@@]12OC(C)(C)O[C@@H]1C[C@H]1[C@@H]3C[C@H](F)C4=CC(=O)C=C[C@]4(C)[C@@]3(F)[C@@H](O)C[C@@]12C [fluocinonide] (10 µM)	0.184	104% (inactive)
O=c1[nH]cnc2c1ncn2[C@H]1CC[C@@H](CO)O1 [didanosine] (10 µM)	0.186	112% (inactive)
CC(N)C12CC3CC(CC(C3)C1)C2 (stereo not drawn) [rimantadine] (10 µM)	0.136	102% (inactive)
C[C@H](/C=C/[C@H](C)C(C)(C)O)[C@H]1CC[C@H]2/C(=C/C=C3C[C@@H](O)C[C@H](O)C3)CCC[C@]12C [paricalcitol] (10 µM)	0.0995	104% (inactive)
O=c1ccc2ccc(O)c(O)c2o1 [daphnetin] (10 µM)	0.0316	110% (inactive)
CC(C)=CCC[C@]1(C)C=Cc2c(O)c3c(c(CC=C(C)C)c2O1)O[C@]12C(=C[C@@H]4C[C@H]1C(C)(C)O[C@@]2(C/C=C(/C)C(=O)O)C4=O)C3=O [gambogic-acid] (10 µM)	0.0235	106% (inactive)
CCCCNc1ncc2c(-c3ccc(CN4CCN(C)CC4)cc3)cn([C@H]3CC[C@H](O)CC3)c2n1 (10 µM)	-0.164	119% (inactive)
CCN(CCCOc1ccc2c(Nc3cc(CC(=O)Nc4cccc(F)c4)[nH]n3)ncnc2c1)CCOP(=O)(O)O [barasertib] (0.833333 µM)	0.0323	112% (inactive)
O=c1[nH]ccc2cc(OC3CCNCC3)ccc12 (10 µM)	0.27	110% (inactive)
CCc1c(C(=O)NCCc2ccc(N3CCCCC3)cc2)[nH]c2ccc(Cl)cc12 (10 µM)	-0.0889	124% (inactive)
CN=c1nc(-c2ccccc2)n(-c2ccccc2)s1 (10 µM)	-0.0414	97.5% (inactive)
CC/C(=C(\c1ccc(O)cc1)c1ccc(OCCN(C)C)cc1)c1ccccc1 [afimoxifene] (10 µM)	0.801	27.5% (active)
CN[C@@H](C)C(=O)N[C@H](C(=O)N1CCC[C@H]1c1nc(C(=O)c2ccc(F)cc2)cs1)C1CCCCC1 (10 µM)	0.403	87% (inactive)
CC1(C)CC[C@]2(C(=O)O)CC[C@]3(C)C(=CC[C@@H]4[C@@]5(C)CC[C@H](O)C(C)(C)[C@@H]5CC[C@]43C)[C@@H]2C1 [oleanolic-acid] (10 µM)	0.0528	110% (inactive)
CN(C)CCc1ccc(O)cc1 [hordenine] (10 µM)	0.163	90.5% (inactive)
CCCCC/N=c1\ccn(Cc2ccccc2)c2ccccc12 (10 µM)	0.0295	108% (inactive)
CO[C@H]1CC[C@H](N(c2cc(C3=CCCCC3)sc2C(=O)O)C(=O)[C@H]2CC[C@H](C)CC2)CC1 (10 µM)	0.155	83% (inactive)
